Results taken from PubChem BioAssay (NCI).
The panel holds about 83,000 compounds, 20% with a hit somewhere; the sample as a whole holds those more often.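 Negative percent growth values reflect cell death: -40 means 40% of the cells present at the start died, and -100 means all died.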 Unmarked numbers belong to inactive results. Calls of active or inactive are those of the source.

test system: OVCAR-8 ovarian; assay: NCI-60 one-dose screen, 48 h (100 = growth as untreated, 0 = no growth, -100 = all killed); settings: 10 µM unless noted
Method: Growth inhibition of the OVCAR-8 human tumor cell line is measured as a screen for anti-cancer activity. Cells are grown in 96 well plates and exposed to the test compound for 48 hours. Compounds are tested at a single concentration, which is 10^-5 M for most compounds. The reported endpoint is percent growth (GI% or GIPRCNT), where numbers from 0 - 100% represent growth inhibition, and numbers from -100% - 0 represent cell death. For example, a value of 40 represents 60% growth inhibition. A value of 0 means no net growth occurred over the course of the experiment. A value of -40 indicates 40% of cells at the beginning of the experiment died by the end of the experiment. A value of -100 means all cells are dead at the end of the experiment.
NCI-60 Human Tumor Cell Lines Screen was performed using the standard one-dose NCI protocol, which is described in more detail at https://dtp.cancer.gov/discovery_development/nci-60/default.htm.
Compounds with GIPRCNT values below 10 were considered active. Activity score was based on GIPRCNT using the following formula: […]
Score is 0 for GIPRCNT values of 100 or above, 50 for GIPRCNT values of 0, and 100 for GIPRCNT values of -100.

Compound	growth
COc1ccccc1N1CCN(CCc2c[nH]c3cc4c(cc23)OCO4)CC1	88.4%
O=C(CCc1ccco1)NC1CCN(CC2(c3ccc(Cl)cc3)CCC2)CC1	12.2%
Cc1ccc(C[As+](c2ccccc2)(c2ccccc2)c2ccccc2)cc1	9.13% (active)
Nc1ncnc2c1c(C(=O)NO)cn2C1OC(CO)C(O)C1O (stereo not given)	-20.2% (active)
COC(=O)C1CC2c3ccccc3C1c1ccccc12 (stereo not given)	101%
O=S(=O)(c1ccc(Cl)cc1)C(Cl)(Cl)Cl	58.5%
NCCc1cc(O)c(O)cc1O	97.8%
C=CCN1C(=O)C(CC)(CCC(C)C)C(=O)NC1=S (stereo not given)	99.4%
CNC(=O)Oc1cccc(OC)c1	108%
[Br][Pb]([c]1ccccc1)([c]1ccccc1)[c]1ccccc1	-100% (active)
CCCC(C)(C)c1ccc2c(c1)OC(C)(C)[C@@H]1CC=C(C)C[C@@H]21	97.7%
CCOc1cc(/C=N\Nc2nnc(C)n2N)c(C)cc1N(CCCl)CCCl	19.5%
Cc1cc(N(CCCl)CCCl)ccc1C=Nc1ccc2ccccc2c1	72.7%
C[C@]12CC[C@@H]3C4=C(CC[C@H]3[C@@H]1CC[C@@H]2O)CC(=O)CC4	101%
O=S(=O)(Cl)c1ccccc1 (tested in a mixture with another compound)	108%
CC[C@H](C)[C@H](NC(=O)Nc1ccccc1)C(=O)N(C)[C@H](C[C@@H](OC(C)=O)c1nc(C(=O)N[C@@H](Cc2ccccc2)C[C@H](C)C(=O)OC)cs1)C(C)C	14.6%
CC1=C(SCCC(=O)OCC(=O)NCCC[Te]c2ccccc2)C(=O)c2ccccc2C1=O	5.76% (active)
O=C(O)CNC(=O)c1ccccc1	113%
N#CC(C#N)=Cc1ccc2ccccc2c1	105%
COc1cc(CNCCc2ccc(Cl)cc2)cc(OC)c1O	66.3%

Compound	growth
CC1(C)N=C(N)N=C(N)N1c1ccc(CCCCc2ccc(S(=O)(=O)F)cc2)c(Cl)c1	16.5%
CC12CCC(=O)C=C1C(O)CC1C2CCC2(C)C(O)CCC12 (stereo not given)	105%
CC12CCC(=O)C=C1CCC1C2CCC2(C)C(C(=O)COC(=O)Cc3ccc(N(CCCl)CCCl)cc3)CCC12 (stereo not given)	79.1%
CCN(CC)CCOc1c(C(C)C)cccc1C(C)C	100%
Cc1ccccc1O	103%
CCC[CH2][Sn]([CH2]CCC)([CH2]CCC)[O]C(=O)c1ccc(Cl)cc1Cl	-63.6% (active)
CO[C@@H]([CH2][Hg][S]C#N)[C@@H]([CH2][Hg][S]C#N)OC	107%
CNC(=O)Oc1cccc(N(C)C)c1	99.5%
CCOC(=O)C1(c2ccccc2)CCN(CC(=O)c2ccc(NC(C)=O)cc2)CC1	110%
CCOc1c(Cl)cc(CNC(C)C(O)c2ccccc2)cc1OC (stereo not given)	56.5%
CC(C)(NC(=O)c1nn(CCCCCF)c2ccccc12)c1ccccc1	83.5%
C[C@]12CCc3sc(-c4ccc(Cl)cc4)nc3C1=CC[C@@H]1[C@@H]2CC[C@]2(C)C(=O)CC[C@@H]12	80.4%
CCOC(=O)/C(C#N)=C/c1ccc(N(CCCl)CCCl)cc1	71.6%
COc1ccc(C2=NN(c3ccccc3)C(c3sc(N(CCCl)CCCl)nc3Cl)C2)cc1 (stereo not given)	87.8%
O=C(Nc1ccc(S(=O)(=O)F)cc1)Oc1ccccc1	101%
c1ccc2nc(OCCN3CC3)ccc2c1	78.2%
NC(=O)NC(=O)CI	101%
CCOC(=O)Nc1cc(Cl)c([N+](=O)[O-])c(NC(=O)OCC)n1	64.6%
[Cl][Hg][n]1cnc2c(Cl)c(Cl)c(Cl)cc21	101%
O=[N+]([O-])c1cccc([As]=[As]c2cccc([N+](=O)[O-])c2)c1 (stereo not given)	-70% (active)
